# Screening data deposited in PubChem BioAssay by Sanford-Burnham Center for Chemical Genomics.
# A selection: hits, their analogues and other compounds. The true share with any hit is near 28%.
# CYP2C19 activ – cytochrome P450 2C19 (human) activation | 96,000 tested, under 10 active | activation factor at 5 µM | recombinant CYP2C19, luciferin-H EGE luminescence; stronger effect = higher value; 0 = fully inhibited enzyme, 1 = untreated enzyme | AID 1025 | P33261;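 active = activation factor of at least 2 at 5 µM in the primary screen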;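 note: 0 = wells with 2.5 mM tranylcypromine and 1 = vehicle-only wells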
# CYP2C9 inhib – blocks human cytochrome P450 2C9; P11712; AID 777; CYP2C9 Supersomes, luciferin-H conversion, luminescence; inhibition, % at 5 µM; 96,000 compounds, 20% hits;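 active = blocking of liver enzyme CYP2C9 beyond about 50% at 5 µM, limit read from the data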
# CYP2C19 inh – inhibitors of human CYP2C19; 96,000 compounds, 21% hits; CYP2C19 Supersomes, luciferin-H EGE luminescence, 30 min; P33261; AID 778; inhibition, % at 5 µM;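 active = CYP2C19 inhibition above a set limit at 5 µM in the primary screen, cut at about 50% in these data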;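 note: plate controls were negative control wells for no effect and 2.5 mM tranylcypromine positive control for full effect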
# CYP2C9 act – CYP2C9 (human) activation. P11712. recombinant CYP2C9, luciferin-H conversion, luminescence; stronger effect = higher value; factor 1 = untreated enzyme, 0 = blocked. activation factor at 5 µM. 96,000 compounds, 1.4% hits;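 active = activation factor of 2 or more for CYP2C9 at a 5 µM dose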;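 note: 0 = sulfaphenazole-blocked wells and 1 = vehicle-only wells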
# CD11b adhes inh – CD11b/CD18-fibrinogen binding inhibition. K562 CD11b/CD18 adhesion to fibrinogen, ATPlite luminescence; Mn2+ added to activate the integrin. 93,000 compounds, 0.54% hits. AID 1497. P05107+P11215. inhibition, % at 10 µM;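 active = primary inhibition of 50% or more at 10 µM, then 40% or more on retest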
# CD11b adhes enh – enhancers of human CD11b/CD18 binding to fibrinogen. P05107+P11215. K562 CD11b/CD18 adhesion to fibrinogen, ATPlite luminescence. activation, % at 10 µM. 93,000 compounds, 0.07% hits. AID 1499;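 active = 10 µM primary screen giving 50% or more activity, confirmed by 40% or more on retest at that dose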
# * = called active by the depositor; x = no result given.
SMILES,CYP2C19 activ,CYP2C9 inhib,CYP2C19 inh,CYP2C9 act,CD11b adhes inh,CD11b adhes enh
O=C(CN(C(=O)c1cc2c(s1)CCC2)C1CCCC1)NCc1cccs1,0.3,81.9*,65.7*,0.2,-7.3,-2.4
CCOC(=O)c1ccccc1NC(=O)c1ccc(NS(C)(=O)=O)cc1,0.6,35.6,40.0,0.6,x,x
Cc1ccc(CSc2nnc(NC(=O)C3COc4ccccc4O3)s2)cc1 (centres undefined),1.1,-2.0,-12.3,1,24.4,-1.5
O=S(=O)(NCCc1ccccc1F)c1cccc(S(=O)(=O)N2CCOCC2)c1,0.1,61.6*,88.4*,0.4,-11.1,-1.3
CC1(C)CC(=O)C2=C(C1)N(c1ccccc1)C(N)=C(C#N)C2c1cccnc1 (centres undefined),0.8,50.0*,23.6,0.5,x,x
Cn1nccc1C(=O)Nn1cnnc1,1.1,1.7,-13.7,1,8.1,-2.1
CCOC(=O)c1c(N)sc(C(O)(C(F)(F)F)C(F)(F)F)c1-c1ccccc1,0.1,98.6*,89.8*,0,-27.8,1.7
CCOC(=O)C(C)Sc1ncc(-c2ccc(Cl)cc2)cn1 (centres undefined),0.8,16.1,17.9,0.8,-7.0,4.3
Cc1nc(N)c(C#N)c(-c2cccnc2)c1C,1,-96.3,3.3,2*,x,x
CCC(C(=O)c1ccccc1)N(C(=O)c1ccccc1Cl)N1C(=O)C2C3C=CC(C3)C2C1=O (centres undefined),0.5,4.6,48.5,1,x,x
Cc1cc(C)nc(NC(=O)CN2C(=O)c3ccccc3C2=O)n1,1.1,-22.7,-6.4,1.2,-10.9,-2.1
COCCNC(=O)CN(c1ccc(C)cc1)S(=O)(=O)c1ccccc1,0.9,-11.4,11.7,1.1,-5.8,-2.0
COc1ccc(Oc2ncnc3c2oc2ccc(Br)cc23)cc1,0.9,3.0,11.0,1,-3.4,15.8
COc1ccc(C)cc1NC(=O)CSc1nnc(COc2ccc(C)cc2)n1Cc1ccco1,0.9,10.1,6.1,0.9,-14.3,-2.0
COc1cccc(/C=N/NC(=O)c2ccccc2N(Cc2ccccc2)S(=O)(=O)c2ccccc2)c1OC,0.6,79.7*,42.3,0.2,x,x
COc1cc(C)c(C(C)C)cc1S(=O)(=O)NCCCn1ccnc1,0,99.0*,99.9*,0,-3.4,0.0
CC(C)Cn1c(=O)c2c(nc3n2CCCN3CCc2ccccc2)n(C)c1=O,0.1,93.0*,85.4*,0.1,16.8,0.8
CCSc1nnc(NC(=O)CN(C)S(=O)(=O)c2ccc(F)cc2)s1,0.2,75.4*,81.1*,0.2,10.1,-3.5
COC(=O)c1sc(NC(=O)CSc2nnnn2-c2ccc(C)cc2C)nc1C,0.5,1.6,47.7,1,3.2,-1.3
CN1CCN(c2oc(COc3ccc(-c4ccccc4)cc3)nc2C#N)CC1,0.4,19.9,55.1*,0.8,13.3,-1.8
Cn1c(=O)c2c(nc(CN3CCC(C(N)=O)CC3)n2Cc2ccccc2F)n(C)c1=O,0.9,4.2,12.5,1,-0.4,-2.6
COC(=O)CN(CCc1ccccc1)S(=O)(=O)c1ccc(OC)c(OC)c1,0,31.6,98.6*,0.7,-11.5,-2.1
O=C(CSCc1ccccc1Cl)Nc1ccc2c(c1)OCCO2,0.7,59.9*,26.2,0.4,x,x
O=C(O)c1ccc2c(c1)C(=O)N(c1cc(C(=O)O)ccc1Br)C2=O,0.9,7.7,8.7,0.9,-19.2,-1.9
Cc1cccc(OCc2nnc(SCC(=O)c3cccs3)n2C)c1C,0.2,52.9*,77.6*,0.5,15.3,-1.7
CCOc1ccc(Nc2cc(=O)n(C)c(=O)n2C)cc1,0.9,11.9,5.0,0.9,-14.8,2.0
S=C(NC1CCCCC1)N(CCc1ccccc1)CCc1ccccc1,x,x,x,x,11.7,-3.5
CCCn1c(SCC(=O)NCc2ccco2)nnc1C(C)C,1.2,-16.0,-16.3,1.2,17.1,-2.2
